In PubChem BioAssay AID1851 (National Center for Advancing Translational Sciences (NCATS), 2009):
Hit rate of the full screen: of about 16,000 compounds, about 4,000 (25%) were called active. About 26% were inconclusive and are not listed. Calls come from the whole dose curve; as a rule, active = well fitted curve in the direction sought with a large enough effect; inconclusive = small, poorly fitted or top-dose-only effect, or effect the other way; inactive = no such curve, though single readings can be large or run the other way. Not all results are given here.

Molecular target: Cytochrome P450 2C9 (Homo sapiens) (UniProt P11712)
Sequence (P11712 whole entry, looked up): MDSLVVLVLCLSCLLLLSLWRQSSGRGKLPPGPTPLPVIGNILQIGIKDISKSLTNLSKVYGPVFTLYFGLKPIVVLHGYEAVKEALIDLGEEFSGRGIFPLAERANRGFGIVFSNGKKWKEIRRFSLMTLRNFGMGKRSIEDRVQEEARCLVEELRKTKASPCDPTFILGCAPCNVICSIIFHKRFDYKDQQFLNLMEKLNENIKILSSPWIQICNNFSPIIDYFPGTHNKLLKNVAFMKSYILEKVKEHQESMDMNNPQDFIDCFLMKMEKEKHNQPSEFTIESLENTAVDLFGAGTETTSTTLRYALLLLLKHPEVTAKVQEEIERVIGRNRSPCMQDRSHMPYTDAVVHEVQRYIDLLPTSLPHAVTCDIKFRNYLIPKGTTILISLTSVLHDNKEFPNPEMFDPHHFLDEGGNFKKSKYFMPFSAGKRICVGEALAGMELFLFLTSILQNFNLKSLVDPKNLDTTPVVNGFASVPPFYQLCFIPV
Assay: Cytochrome panel assay with activity outcomes
Details: recombinant CYP, pro-luciferin dealkylation, luminescence, p450-cyp2c9; series mostly up to 57.1 µM; activity, negative = inhibition: at the top concentration
% is set by controls: 0 for no effect and ±100 for the full control effect.

AC50, active:
CC(C)[C@H](N)c1nnc(SCc2ccc(Cl)cc2)o1 1.78 µM
CCCn1nc2cc(C(=O)NCCCCc3ccccc3)ccc2c1OCC 12.6 µM
Cc1cc(NC(=O)c2ccco2)ccc1-n1cnnn1 10 µM
COC(=O)C1=C(C)NC(C)=C([N+](=O)[O-])[C@@H]1c1ccccc1C(F)(F)F 0.158 µM
N#Cc1c(NC(=O)C2CC(c3ccccc3Cl)=NO2)sc2c1CCC2 (stereo not drawn) 0.708 µM
Cc1ccc(C)c(OCCCC(C)(C)C(=O)O)c1 6.31 µM
COc1ccccc1Nc1nc(-c2sc(NC(=O)c3ccccc3)nc2C)cs1 2.24 µM
O=c1[nH]c2cc(Cl)ccc2c(O)c1-c1ccc(Oc2ccccc2)cc1 12.6 µM
COC(=O)[C@@]1(Cc2ccc(F)cc2)[C@H]2c3cc(C(=O)N4CCCC4)n(Cc4ccccn4)c3C[C@H]2CN1C(=O)c1ccccc1 2 µM

AC50, inactive:
CC[C@@]12CCCN3CCc4c(n(c5ccccc45)[C@](O)(C(=O)OC)C1)[C@H]32

activity, negative = inhibition, inactive:
CN1CCCC2(CCN(C(=O)c3cc(C(F)(F)F)cc(C(F)(F)F)c3)CC2)C1 6.14%
Cc1cc([C@](C)(N)C(=O)O)ccc1P(=O)(O)O -9.49%
C[N+](C)(C)CCCCCC[N+](C)(C)C 10.1%
Cc1ccc(C)c(C(=O)CN2C3=NCCCN3c3ccccc32)c1 -20.6%
O=C(Oc1ccccc1)N1CCC2(CC1)CCN(c1ccccc1)CC2 -25.2%
COc1ccccc1CNc1ncncc1-c1ccccc1C(F)(F)F -18.6% [at 2.29 µM]
CC(=O)NCCNc1nc(-c2ccccc2C(F)(F)F)nc2ccccc12 5.47% [at 2.29 µM]
COc1ccc(O[C@H]2C=C[C@@H](c3ccccc3)O[C@H]2CO/N=C(/C)CCC(=O)OC[C@@H]2O[C@H](C#Cc3ccccc3)C=C[C@@H]2Oc2ccc(C)cc2)cc1 -16.6% [at 11.4 µM]
N=C(N)SCC(=O)O -5.65% [at 11.4 µM]
Cc1ccc(S(=O)(=O)NCCSc2nnnn2C)cc1 -21.7%
CCN1CCN(c2cc(=O)n(-c3cc(Cl)ccc3C)c(=O)[nH]2)CC1 7.49%
Cc1ccccc1OCCCN1CCCC1 -3.29%
CCNc1ncc2nc(-c3ccc(Cl)cc3)c(=O)n(C3CC3)c2n1 5.54%
Cc1cc(C)nc(SCC(=O)Nc2ccccc2[N+](=O)[O-])n1 -21.1%
COc1ccc(NC(=O)N2CCCC3(CCN(C(=O)c4cccn4C)CC3)C2)cc1 6.73%
NC(=O)NC(=O)Nc1ccccc1Cl -29.3%
COc1ccc(COC(=O)N/N=C2/C[C@@H](O)[C@@H](O)[C@@H]3[C@@H]4C(=O)N([C@@H](C)c5ccccc5)C(=O)[C@H]4CC[C@@H]23)cc1 -19.2% [at 11.4 µM]
CCc1cc2c(nc1CC)CCN(CC/C(C)=N/O[C@@H](C)c1cc(-c3c(C)cc(C)cc3C)no1)C2 8.77% [at 11.4 µM]
